Data on nine compounds can be found in PubChem BioAssay.

Structures are written as SMILES. Results filed as inconclusive are left out. The source made the active and inactive calls. Cut-off read from the data, not from the text of the source, unless noted: active = inhibition above about 30%; inactive = the rest.

The nature of assay [1]: reducers of endogenous Her2 protein level, primary screen, SKBR3 breast tumor cells, AlphaScreen, ATP viability (AID 461;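 active = Her2 level under about 52% in both replicate screens, with viability over 70% of control, limit read from the data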;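 for Her2 level: lower value means less Her2 protein in the cells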;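 for viability: percent of carrier control wells set as 100% viability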). As to conditions: 18-24 h, measured here: SKBR3 viability, ATP luminescence, at 10 µM. (In general: Bead proximity is the source of the signal in Alpha formats.)
The target in assay [2] is Receptor tyrosine-protein kinase erbB-2 (Homo sapiens) (UniProt P04626). Described as above. The conditions noted are these: 18-24 h, at 10 µM, stronger effect = lower value.
Assay [3] is described as follows: SK-BR-3 cell growth inhibitors, pilot screen, 24 h, human (AID 572;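 active = viability at or below 10% of carrier control in both of two separate runs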;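 note: compound exposure lasted between 18 and 24 h rather than exactly 24 h; 100% = carrier-treated control wells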). The conditions noted are these: SK-BR-3 viability, CellTiter-Glo luminescence, at 10 µM, stronger effect = lower value.
A short description of assay [4]: HUVEC growth inhibition – cell-based, human, primary screen (AID 575;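 active = viability at or below 30% in both replicate assays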;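 note: 100% = median of untreated cell wells with 0.1% DMSO on each plate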). The conditions noted are these: HUVEC proliferation, CellTiter-Glo luminescence, 72 h; at 10 µM; stronger effect = lower value.
A short description of assay [5]: growth inhibitors of H69AR lung tumor, primary screen, human, duplicate replicates (AID 580;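 active = viability at or under a set limit in both replicates, limit being median viability minus 3 SD, cut at about 48% in these data, passing the limit was not always enough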;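 note: 100% = mean luminescence of untreated wells and 0% = no signal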). The conditions noted are these: H69AR lung tumor cells viability, ATP luminescence, 72 h; at 10 µM; stronger effect = lower value.
A short description of assay [6]: reversal of MRP1-mediated doxorubicin resistance, pilot screen, H69AR cells, doxorubicin co-treatment (AID 601;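 active = viability loss from added drug above about 55%, and viability with drug at most 40%, in both replicates, limit read from the data, passing the limit was not always enough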). The conditions noted are these: CellTiter-Glo, 72 h, at 10 µM; for differential viability (reversal): stronger effect = higher value. On the technique in general: ATP-based viability assays read luminescence as a measure of living cells.
Assay [7] can be described thus: 384-well plate pilot, post-Golgi transport modulator project, inhibition of yeast transport mutant growth (AID 636; in the data active = inhibition above about 31%). As to conditions: absorbance 615 nm, about 18 h, stronger effect = higher value.
A short description of assay [8]: growth suppression of yeast trafficking mutant, preliminary HTS, modulators of trafficking downstream of Golgi apparatus project, 1536-format plate, OD 615 nm (AID 637). As to conditions: yeast transport mutant growth, absorbance 615 nm, 18 h; stronger effect = higher value.
The nature of assay [9]: OD615 S. cerevisiae growth inhibition, permissive medium, pilot counter-assay, permissive growth control for S. cerevisiae lifespan shortening project (AID 705;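 active = growth inhibition above 25% in both replicates, a cutoff set 3 SD above the mean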). As to conditions: OD615, 24 h, at 10 µM, stronger effect = higher value.
The nature of assay [10]: Restrictive medium S. cerevisiae growth inhibition, OD615, pilot screen of yeast lifespan reduction project, restrictive growth control (AID 706;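 active = growth inhibition above a set limit, 3 SD over mean compound inhibition, in both replicates, cut at about 43% in these data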;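 note: modified DeaD lifespan yeast strain shifted to restrictive glucose medium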). The conditions noted are these: OD615, 48 h, at 10 µM, stronger effect = higher value.
The nature of assay [11]: viability gain of MRP-1-high H69AR cells under doxorubicin, pilot screen, MRP-1 activator project, CellTiter-Glo, duplicate (AID 807;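 active = viability increase at or above a cutoff of the median across tested compounds plus 3 SD, cut at about 8.5% in these data, passing the limit was not always enough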;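 note: compound pretreatment 18-22 h then 72 h combined with doxorubicin; 0% = doxorubicin alone and 100% = vehicle without doxorubicin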). The conditions noted are these: H69AR viability with doxorubicin, CellTiter-Glo luminescence; at 10 µM; stronger effect = higher value.
A short description of assay [12]: growth suppression of beta-catenin knockout HCT116, pilot screen, human colon tumor cells (AID 823;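 active = cell viability at or below a set limit in both duplicate runs, the limit being the all-compound median minus 4 SD, cut at about 23% in these data, passing the limit was not always enough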;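 note: 0% = wells killed by 20 µM Hyamine and 100% = untreated DMSO cell wells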). As to conditions: CellTiter-Glo, 60 h, at 10 µM, stronger effect = lower value.
Assay [13] in a line: growth suppression of PTEN-deleted HCT116, pilot screen, cell-based, HCT116 clonal line, CellTiter-Glo (AID 824;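 active = viability at or below 27.92% in each of two runs, the all-compound median minus 4 SD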;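 note: 0% = 20 µM Hyamine control and 100% = vehicle cell control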). As to conditions: 60 h, at 10 µM, stronger effect = lower value.
The nature of assay [14]: inhibitors of the yeast RAM network, pilot screen, dse1pr::URA3 reporter, 5-FOA selection (AID 869;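 active = inhibition over a set limit, the all-compound mean plus 3 SD, in both replicate runs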;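 note: 0% = DMSO wells with no growth and 100% = 10 µM 1-NA-PP1 with full growth; RAM network block rescues cells from 5-FOA so hits raise OD615 growth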). The conditions noted are these: S. cerevisiae dse1pr::URA3 5-FOA growth, OD615, 2 d; at 10 µM; stronger effect = higher value; strain carries analog-sensitive mutant Cbk1 kinase.
Assay [15] can be described thus: RAM signaling pathway blockade in yeast – S. cerevisiae, Pdr1DBD-CYC8 efflux-inhibited sensitized strain, primary screen (AID 1298;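 active = RAM network inhibition above 8.4% in each of two replicates, 3 SD over the compound average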;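 note: 0% = DMSO untreated cells without growth and 100% = 10 µM 1-NA-PP1 full growth; higher means more yeast growth rescued from 5-FOA killing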). The conditions noted are these: S. cerevisiae cbk1-as DSE1-URA3 strain, 5-FOA growth OD615, 2 d; at 50 µM; stronger effect = higher value.
[16] abbreviates: H69AR cells + 2 uM doxorubicin, measured here: viability with 2 uM doxorubicin, stronger effect = lower value.
Setting [17] is: H69AR cells, compound alone cytotoxicity.

Sequence of Receptor tyrosine-protein kinase erbB-2 (Homo sapiens) (P04626 whole entry, looked up): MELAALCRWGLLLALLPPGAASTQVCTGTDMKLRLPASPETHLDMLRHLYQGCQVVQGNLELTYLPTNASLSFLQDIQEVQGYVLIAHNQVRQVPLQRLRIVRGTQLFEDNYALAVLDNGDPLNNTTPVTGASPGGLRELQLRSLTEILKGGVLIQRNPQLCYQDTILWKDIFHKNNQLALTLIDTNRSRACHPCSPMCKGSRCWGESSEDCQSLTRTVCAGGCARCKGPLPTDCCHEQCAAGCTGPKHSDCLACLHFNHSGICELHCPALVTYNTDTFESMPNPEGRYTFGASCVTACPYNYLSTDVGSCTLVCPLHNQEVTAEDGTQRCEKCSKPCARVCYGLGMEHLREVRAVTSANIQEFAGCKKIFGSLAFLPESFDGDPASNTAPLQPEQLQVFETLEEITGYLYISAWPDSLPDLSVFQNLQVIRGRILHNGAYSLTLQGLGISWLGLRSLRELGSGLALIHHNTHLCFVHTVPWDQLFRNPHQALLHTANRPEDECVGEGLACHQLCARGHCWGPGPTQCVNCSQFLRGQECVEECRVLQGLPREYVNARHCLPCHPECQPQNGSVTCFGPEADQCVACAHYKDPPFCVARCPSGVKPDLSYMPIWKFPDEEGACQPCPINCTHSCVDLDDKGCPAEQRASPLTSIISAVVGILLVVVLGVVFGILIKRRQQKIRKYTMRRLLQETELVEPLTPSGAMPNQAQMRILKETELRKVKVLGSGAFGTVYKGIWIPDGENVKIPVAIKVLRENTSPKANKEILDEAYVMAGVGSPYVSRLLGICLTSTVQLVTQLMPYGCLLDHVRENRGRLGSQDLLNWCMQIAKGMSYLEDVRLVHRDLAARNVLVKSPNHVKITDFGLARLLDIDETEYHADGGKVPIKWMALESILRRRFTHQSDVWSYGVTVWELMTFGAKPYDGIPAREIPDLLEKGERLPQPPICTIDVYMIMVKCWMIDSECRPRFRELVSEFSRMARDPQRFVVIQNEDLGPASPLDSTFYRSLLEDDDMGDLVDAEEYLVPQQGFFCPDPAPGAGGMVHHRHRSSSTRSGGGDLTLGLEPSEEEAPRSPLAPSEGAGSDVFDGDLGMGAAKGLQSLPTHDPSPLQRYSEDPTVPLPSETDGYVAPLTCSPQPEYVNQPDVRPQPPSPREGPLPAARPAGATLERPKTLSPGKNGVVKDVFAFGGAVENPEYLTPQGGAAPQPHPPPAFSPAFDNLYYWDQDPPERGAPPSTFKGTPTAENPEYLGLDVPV

The viability is a read-out of living cells in per cent, often relative to untreated cells. The term inhibition denotes the relative decrease from the control value, in per cent. `COc1ccc2c(c1)CCc1cc(C(=O)N3CCN(c4ccc(N5CCOCC5)nn4)CC3)sc1-2`: the viability in assay [1] was 93.5%; in [3], 93.5% (inactive); in assay [4] it was 98.4% (inactive); in assay [5], 63.7% (inactive); in [6] (setting [16]) it was 75.1%; in assay [6] (setting [17]) it was 63.7%. Also, the viability in assay [12] was 60.4% (inactive); in [13], 59% (inactive). The Her2 level in assay [2] is 79% (inactive). In assay [6] (H69AR cells + 2 uM doxorubicin), the differential viability (reversal) is -11.4% (inactive). In addition, the inhibition in assay [7] was -3.08% (inactive); in assay [8], 0.33% (inactive); in assay [14], 0.905% (inactive). The growth inhibition in assay [9] is 3.63% (inactive); in [10], 3.83% (inactive). Further, the viability increase in [11] is -1.37% (inactive). Moreover, the RAM network inhibition in assay [15] is 0.73% (inactive).
With `CN(C)CCCN1C(=O)c2oc3ccc(Cl)cc3c(=O)c2C1c1cccnc1` (stereo not drawn), the viability in [1] was 100%; in assay [3] it was 100% (inactive); in [4], 96.7% (inactive); in assay [5] it was 83% (inactive); in [6] (setting [16]) it was 79.9%; in assay [6] (setting [17]) it was 83%. The viability in [12] was 93.5% (inactive); in assay [13], 92.7% (inactive). The Her2 level in assay [2] was 90.5% (inactive). In addition, in assay [6] (H69AR cells + 2 uM doxorubicin), the differential viability (reversal) was 3.07% (inactive). Besides, the values for the inhibition in assay [7], in assay [8] and in [14] were -2.93% (inactive), 3.5% (inactive) and 0.22% (inactive), respectively. Also, the growth inhibition in assay [9] was -2.16% (inactive); in assay [10] it was 4.2% (inactive). Also, the viability increase in assay [11] is -1.8% (inactive). Further, in [15], the RAM network inhibition is -2.19% (inactive).
For `Cc1ccc(-c2nc3cnccn3c2Nc2ccc3c(c2)OCO3)o1`, the viability in assay [1] was 91.5%; in assay [3], 91.5% (inactive); in assay [4] it was 92.4% (inactive); in [5], 77.7% (inactive); in assay [6] (setting [16]) it was 91.3%; in assay [6] (setting [17]), 77.7%. Further, the viability was 95.8% (inactive) in assay [12] and 91.9% (inactive) in assay [13]. Moreover, the Her2 level in assay [2] is 90.5% (inactive). Moreover, the differential viability (reversal) in assay [6] (H69AR cells + 2 uM doxorubicin) is -13.6% (inactive). Besides, the inhibition in assay [7] was -6.53% (inactive); in [8], -2.83% (inactive); in [14], 1.34% (inactive). The growth inhibition in assay [9] was -15.8% (inactive); in assay [10] it was 3.3% (inactive). Also, in assay [11], the viability increase is -3.1% (inactive). In assay [15], the RAM network inhibition is 12.5% (inactive).
Consider `O=C(Nc1ccc2c(c1)OCO2)c1ccc(CN2CCOCC2)cc1`, for which the viability in assay [1] is 97.5%; in [3], 97.5% (inactive); in [4], 98.7% (inactive); in [5] it was 97.3% (inactive); in assay [6] (setting [16]) it was 88.3%; in [6] (setting [17]), 97.3%. Also, the viability in assay [12] was 71.3% (inactive); in assay [13] it was 81.5% (inactive). Moreover, in assay [2], the Her2 level is 88% (inactive). Also, the differential viability (reversal) in assay [6] (H69AR cells + 2 uM doxorubicin) was 9.03% (inactive). Further, the inhibition in [7] was -7.07% (inactive); in assay [8] it was 7.1% (inactive); in assay [14], -0.165% (inactive). Besides, the growth inhibition in [9] was -6.27% (inactive); in [10], -16.3% (inactive). The viability increase in assay [11] is 0.57% (inactive). In addition, in assay [15], the RAM network inhibition is 9.65% (inactive).
On to `Fc1ccc(-c2nnc3ccc(N4CCCC4)nn23)cc1`, for which the viability in assay [1] was 80%; in [3], 80% (inactive); in assay [4] it was 64.2% (inactive); in assay [5], 94.5% (inactive); in [6] (setting [16]), 77.7%; in assay [6] (setting [17]), 94.5%. The viability in assay [12] is 102% (inactive); in assay [13], 86.3% (inactive). In addition, the Her2 level in assay [2] is 90.5% (inactive). Moreover, the differential viability (reversal) in [6] (H69AR cells + 2 uM doxorubicin) was 16.8% (inactive). Also, the inhibition in [7] was -0.27% (inactive); in assay [8], 8.52% (inactive); in assay [14] it was 0.685% (inactive). Besides, the growth inhibition in assay [9] was 11.7% (inactive); in assay [10], 32.5% (inactive). Moreover, the viability increase in assay [11] is -5.62% (inactive). Also, the RAM network inhibition in assay [15] is 5.61% (inactive).
With `CC1(C)CC(=O)C2=C(C1)NC(=O)CC2c1ccc(N(CCC#N)CCC#N)cc1` (stereo not drawn), the viability in assay [1] is 101%; in assay [3] it was 101% (inactive); in [4], 101% (inactive); in assay [5], 110% (inactive); in assay [6] (setting [16]) it was 86.6%; in [6] (setting [17]), 110%. Besides, the viability in assay [12] was 91.5% (inactive); in assay [13], 100% (inactive). Also, in [2], the Her2 level was 120% (inactive). For the same compound, in [6] (H69AR cells + 2 uM doxorubicin), the differential viability (reversal) was 23.6% (inactive). Further, the inhibition in assay [7] is -5.68% (inactive); in assay [8], -1.8% (inactive); in assay [14], 1.41% (inactive). Moreover, the growth inhibition in assay [9] was -9.4% (inactive); in assay [10], -8.29% (inactive). In addition, in [11], the viability increase is 0.18% (inactive). In [15], the RAM network inhibition is 1.8% (inactive).
Turning to `O=C1C/C(=C/NCc2ccccc2)C(=O)N1`, the viability in assay [1] was 93%; in [3] it was 93% (inactive); in assay [4], 95.5% (inactive); in [5], 97.2% (inactive); in [6] (setting [16]) it was 102%; in assay [6] (setting [17]), 97.2%. Moreover, the viability in [12] was 99.7% (inactive); in assay [13] it was 102% (inactive). In addition, the Her2 level in assay [2] was 111% (inactive). The differential viability (reversal) in [6] (H69AR cells + 2 uM doxorubicin) is -4.96% (inactive). The inhibition in assay [7] is 2.08% (inactive); in [8] it was -9% (inactive); in assay [14], 1.04% (inactive). In addition, the values for the growth inhibition in assay [9] and in assay [10] were -6.49% (inactive) and 0.205% (inactive), respectively. Also, in [11], the viability increase was 0.43% (inactive). Besides, in assay [15], the RAM network inhibition was 2.77% (inactive).
Turning to `CC(=O)OCCNc1cc(N2CCN(C)CC2)c2noc3c2c1C(=O)c1ccccc1-3`, the viability is 83% in [1]; 83% (inactive) in assay [3]; 68.9% (inactive) in [4]; 66.9% (inactive) in assay [5]; 75.4% in assay [6] (setting [16]); 66.9% in assay [6] (setting [17]). For the same compound, the viability in assay [12] was 76.8% (inactive); in assay [13], 73% (inactive). Further, the Her2 level in assay [2] is 102% (inactive). The differential viability (reversal) in assay [6] (H69AR cells + 2 uM doxorubicin) is -8.49% (inactive). In addition, the inhibition in [7] was -1.54% (inactive); in assay [8], 3.33% (inactive); in assay [14], 8.66% (active). Also, the growth inhibition in [9] is -7.97% (inactive); in assay [10] it was -9.2% (inactive). The viability increase in assay [11] is -6.89% (inactive). Moreover, the RAM network inhibition in assay [15] was 12.4% (inactive).
In the case of `COc1ccc(CNc2oc(-c3ccccc3)nc2C#N)cc1`, the viability in assay [1] is 88.5%; in assay [3], 88.5% (inactive); in assay [4] it was 69.7% (inactive); in assay [5], 103% (inactive); in assay [6] (setting [16]), 102%; in assay [6] (setting [17]) it was 103%. The viability in assay [12] was 98.8% (inactive); in assay [13], 98.6% (inactive). Moreover, in assay [2], the Her2 level was 83.5% (inactive). Besides, the differential viability (reversal) in assay [6] (H69AR cells + 2 uM doxorubicin) was 0.495% (inactive). Besides, the inhibition in assay [7] was 4.27% (inactive); in assay [8], -4.92% (inactive); in assay [14], 0.335% (inactive). In addition, the values for the growth inhibition in [9] and in assay [10] were 0.305% (inactive) and 12.3% (inactive), respectively. Besides, the viability increase in assay [11] was 2.09% (inactive). The RAM network inhibition in [15] is 4.07% (inactive).
